# Measurements: ChEMBL document CHEMBL4808148, “HDAC6 screening dataset using tau-based substrate in an enzymatic assay yields selective inhibitors and activators” (2021)
# About 390 (7%) of roughly 5,600 compounds showed an effect of 50% or more. The entries come from a sample that favours strong results as a whole. Positions of bridges follow the written chain, without caps; N, C: chain ends. Non-standard residues stand in square brackets, D forms with d. Residues, ends and D or L forms follow the SMILES beside them. hArg = N=C(N)NCCCC[C@H](N)C(=O)O; Mpa = O=C(O)CCS
# Target: T1, Protein deacetylase HDAC6 (Homo sapiens) (UniProt Q9UBN7)
# T1 sequence (whole entry): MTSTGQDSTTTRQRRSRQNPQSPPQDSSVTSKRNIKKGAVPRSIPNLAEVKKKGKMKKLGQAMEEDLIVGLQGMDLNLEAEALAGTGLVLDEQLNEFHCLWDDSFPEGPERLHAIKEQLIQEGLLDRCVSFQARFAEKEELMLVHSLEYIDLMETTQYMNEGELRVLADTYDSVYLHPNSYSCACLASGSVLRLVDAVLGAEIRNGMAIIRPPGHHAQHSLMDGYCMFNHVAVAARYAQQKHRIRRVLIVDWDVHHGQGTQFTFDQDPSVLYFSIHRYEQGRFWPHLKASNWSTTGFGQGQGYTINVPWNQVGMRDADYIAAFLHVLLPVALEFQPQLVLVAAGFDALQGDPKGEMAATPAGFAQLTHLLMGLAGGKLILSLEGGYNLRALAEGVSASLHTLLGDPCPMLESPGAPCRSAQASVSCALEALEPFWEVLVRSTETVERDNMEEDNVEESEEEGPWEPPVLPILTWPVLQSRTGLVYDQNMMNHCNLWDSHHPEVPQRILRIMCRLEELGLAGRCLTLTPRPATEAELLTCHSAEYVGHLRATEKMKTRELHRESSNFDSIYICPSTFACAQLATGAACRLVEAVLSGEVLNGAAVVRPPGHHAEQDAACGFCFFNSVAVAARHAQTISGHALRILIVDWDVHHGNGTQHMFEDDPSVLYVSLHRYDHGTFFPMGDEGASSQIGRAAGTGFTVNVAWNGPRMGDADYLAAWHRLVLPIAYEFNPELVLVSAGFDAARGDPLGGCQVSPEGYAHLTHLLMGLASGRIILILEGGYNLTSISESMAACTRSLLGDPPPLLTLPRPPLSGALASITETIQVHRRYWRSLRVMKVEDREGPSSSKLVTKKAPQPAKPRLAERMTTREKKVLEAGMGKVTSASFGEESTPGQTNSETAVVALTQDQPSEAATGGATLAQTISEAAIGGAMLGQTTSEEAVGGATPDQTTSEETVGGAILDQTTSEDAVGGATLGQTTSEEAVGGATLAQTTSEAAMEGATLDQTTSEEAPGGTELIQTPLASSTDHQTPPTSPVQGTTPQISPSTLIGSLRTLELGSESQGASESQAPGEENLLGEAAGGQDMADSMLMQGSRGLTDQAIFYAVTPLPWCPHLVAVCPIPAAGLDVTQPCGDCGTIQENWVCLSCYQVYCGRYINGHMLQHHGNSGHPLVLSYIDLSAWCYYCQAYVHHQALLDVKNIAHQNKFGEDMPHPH
# Conditions: at 10 µM
row,Structure (SMILES),inhibition [%]
1,Cc1ccc([N+](=O)[O-])cc1S(=O)(=O)N(C)C,6.18
2,Cn1cnnc1Sc1c([N+](=O)[O-])ncn1C,19.5
3,Nc1ncnc2c1ncn2[C@H]1CC[C@@H](CO)O1,46
4,COc1ccc2[nH]c([S@@+]([O-])Cc3ncc(C)c(OC)c3C)nc2c1,26.7
5,Oc1nc(O)c2nc(O)[nH]c2n1,12.1
6,CC(C)c1onc(-c2c(Cl)cccc2Cl)c1COc1ccc(/C=C/c2cccc(C(=O)O)c2)c(Cl)c1,3.22
7,O=C(c1ccc(/C=C/c2n[nH]c3ccccc23)cc1)N1CCNCC1,94.8
8,CC(=O)/N=c1/sc(S(N)(=O)=O)nn1C,-2.26
9,Cc1ccsc1C(=CCCN1CCC[C@@H](C(=O)O)C1)c1sccc1C,20.9
10,COc1cc(C(=O)NS(=O)(=O)c2ccccc2C)ccc1Cc1cn(C)c2ccc(NC(=O)OC3CCCC3)cc12,73.7
11,Fc1ccc(-c2nc3n(c2-c2ccncc2)CCS3)cc1,-4.98
12,CO/N=C(/C(=O)N[C@@H]1C(=O)N2C(C(=O)O)=C(CSc3nc(=O)c(O)nn3C)CS[C@H]12)c1csc(N)n1,-3.44
13,Fc1ccc(CNc2ncnc3ccc(F)cc23)cc1,-3.85
14,N#CC1(c2ccc(NC(=O)c3cccnc3NCc3ccncc3)cc2)CCCC1,51.4
15,CN(C)CCCN1c2ccccc2CCc2ccc(Cl)cc21,7.48
16,Nc1nc(NCCc2ccc(O)cc2)nc2nc(-c3ccco3)nn12,67.5
17,COc1ccc(-c2nc3cc(C4=NNC(=O)CC4C)ccc3[nH]2)cc1 (centres undefined),87.1
18,CC(C(=O)O)c1ccc(C(=O)c2ccccc2)s1 (centres undefined),41.6
19,Cc1ccc(C(=O)Nc2ccc(S(=O)(=O)O)c3cc(S(=O)(=O)O)cc(S(=O)(=O)O)c23)cc1NC(=O)c1cccc(NC(=O)Nc2cccc(C(=O)Nc3cc(C(=O)Nc4ccc(S(=O)(=O)O)c5cc(S(=O)(=O)O)cc(S(=O)(=O)O)c45)ccc3C)c2)c1,32.3
20,CC(C)OC(=O)c1cc2c(OCC(O)CNC(C)(C)C)cccc2[nH]1 (centres undefined),17
21,CN[C@H](C(=O)N[C@H](C(=O)N(C)[C@H](/C=C(\C)C(=O)O)C(C)C)C(C)(C)C)C(C)(C)c1ccccc1,-3.5
22,Nc1nc2c(c(N3CCNCC3)n1)CCC1=C2[C@@H]2CCCC[C@@H]2O1,-3.26
23,Cn1cc(C2=C(c3cn(CCCSC(=N)N)c4ccccc34)C(=O)NC2=O)c2ccccc21,-2.47
24,Nc1ncnc(Nc2ccc(Cl)cc2)n1,74.5
25,CCc1cc2c(c(CC)n1)CCC(=O)N2Cc1ccc(-c2ccccc2-c2nnn[nH]2)cc1,0.45

row,Structure (SMILES),inhibition [%]
1,CC(C)(C)C1CCc2c(sc(NC(=O)c3ccco3)c2C(=O)O)C1 (centres undefined),102
2,Cn1ncc(Cl)c1-c1cc(C(=O)N[C@H](CN)Cc2cccc(F)c2)sc1Cl,-7.69
3,O=C(O)CCNc1cc(N2CCc3ccccc3CC2)nc(-c2cccnc2)n1,-1.98
4,CCCCCCCCCCCC(=O)N(CCO)CCO,14.4
5,COc1cc(C[C@@H]2NCCc3cc(O)c(O)cc32)cc(OC)c1OC,3.77
6,Cc1cc(CC(C)CC(C)(C)C)n(O)c(=O)c1 (centres undefined),-5.15
7,N[C@H]1C[C@@H]1c1ccc(-c2cccc(O)c2)cc1,77.4
8,O=C(O)c1cc(O)c2c(c1)C(=O)c1cccc(O)c1C2=O,24.6
9,N=C(N)NCCCC[C@@H]1NC(=O)CCSSC[C@@H](C(N)=O)NC(=O)[C@@H]2CCCN2C(=O)[C@H](Cc2c[nH]c3ccccc23)NC(=O)[C@H](CC(=O)O)NC(=O)CNC1=O ([Mpa][hArg]GDWPC-NH2; disulfide 1-7),6.3
10,COc1ccc([C@@H]2CC(=O)c3c(O)cc(O[C@@H]4O[C@H](CO[C@@H]5O[C@@H](C)[C@H](O)[C@@H](O)[C@H]5O)[C@@H](O)[C@H](O)[C@H]4O)cc3O2)cc1O,14.3
11,Cc1ccc(-c2csc3ncnc(SCCC(=O)O)c23)cc1,22.2
12,CCCCC/C=C\C/C=C\C/C=C\CCCCC(=O)O,20.4
13,COc1ccccc1N1CCN(CCCCNC(=O)c2ccc(-c3ccc(C(C)=O)cc3)cc2)CC1,1.38
14,COc1ccc(-c2cc(=O)c3c(O)c(OC)c(O)cc3o2)cc1OC,85.7
15,COc1ccc(-c2oc3cc(OC)ccc3c2C(=O)c2ccc(C#N)cc2)cc1,1.66
16,CN(C(=O)C(Cl)Cl)c1ccc(OC(=O)c2ccco2)cc1,5.17
17,O=C(O)[C@H]1O[C@H](Oc2cc3oc(-c4ccccc4)cc(=O)c3c(O)c2O)[C@H](O)[C@@H](O)[C@@H]1O,61.7
18,O=C1NCCc2[nH]c(-c3ccncc3)cc21,-2.78
19,CC[N+](CC)(CC)CCC(O)(c1ccccc1)C1CCCCC1 (centres undefined),43.5
20,CCN(CC)CCCCN1c2ccccc2Oc2ccc(Cl)cc21,22.7
21,CN(C)C(=O)Nc1cccc(-c2ccc(N(C)C)cc2)c1,94.6
22,CCOC(=O)c1c(O)nc2cccc3c2c1-c1ccccc1C3=O,41.8
23,CC1(C)CCC(C)(C)c2cc(NC(=O)c3ccc(C(=O)O)cc3)ccc21,17.1
24,NC(=O)OC[C@@H]1[C@H](NC(=O)/C(=N\OCC(=O)O)c2csc(N)n2)C(=O)N1S(=O)(=O)O,1.5
25,O=S(=O)(O)c1ccc2[nH]c(-c3ccccc3)nc2c1,84.1

row,Structure (SMILES),inhibition [%]
1,Cc1cc(C)n(-c2cccc([C@H](CC(=O)O)CN3CC[C@@H](CCc4ccc5c(n4)NCCC5)C3)c2)n1,-4.01
2,O=C(CCCc1ccc(-c2ccccc2F)cc1)Nc1ccc(O)cc1,24
3,CN(C)CCN1C(=O)c2cccc3cc(N)cc(c23)C1=O,24.8
4,N[C@@H](C(=O)O)c1ccc(O)c(C(=O)O)c1,1.46
5,COc1ccc(-c2cc(=O)c3c(OC)c(OC)c(OC)c(OC)c3o2)cc1,44.4
6,O=[N+]([O-])c1c(Nc2cc(F)cc(Cl)c2)ccc2nonc12,22.6
7,CC(=O)NC[C@H]1CN(c2ccc(N3CCSCC3)c(F)c2)C(=O)O1,9.47
8,Cc1nc2ccc(Oc3ccc(F)cc3)cc2c(=O)n1C[C@H]1CCCN(C(C)C)C1,7.87
9,CCCCCCCCCCCCCC[C@@H](O)[C@@H](O)[C@@H](N)CO,0.56
10,Cc1csc(S(=O)(=O)N(CC(C)C)c2cc3c(cc2OCc2ccc(C(=O)O)cc2)CCC3)n1,1.78
11,CCN(Cc1ccccc1)C(=O)Cn1c(=O)n(C)c2cnc(-c3ccccc3)nc21,31.2
12,CC(C)C(C(=O)Nc1nccs1)c1ccc(Cl)cc1 (centres undefined),10.4
13,Cc1csc2c(N[C@@H](C)CN3CCN(S(=O)(=O)c4ccc(Cl)c(Cl)c4)CC3)ncnc12,7.29
14,O=C(Nc1ccc([N+](=O)[O-])cc1O)Nc1ccccc1Br,101
15,Cc1cccc(COc2cccc(/C=C3\C(=O)NN(c4ccccc4)C3=O)c2)c1,6.83
16,O[C@H]1[C@H](O)[C@@H](O)[C@H](O)[C@@H](O)[C@H]1O,22.8
17,C(#Cc1nc2ncccc2nc1OCCN1CCCC1)c1ccccc1,30.5
18,COc1ccccc1CC(=N)N1C[C@@H]2C(=O)CCC(c3ccccc3)(c3ccccc3)[C@@H]2C1,5.85
19,CN1c2ccccc2C(=O)N2CCc3c([nH]c4ccccc34)C21 (centres undefined),36.3
20,NS(=O)(=O)c1cc2c(cc1C(F)(F)F)NC(Cc1ccccc1)NS2(=O)=O (centres undefined),103
21,Oc1cccc(Nc2ncc(F)c(Nc3cccc(O)c3)n2)c1,-0.51
22,CC(C)(C)NC(=O)[C@@H]1C[C@@H]2CCCC[C@@H]2CN1C[C@@H](O)[C@H](Cc1ccccc1)NC(=O)[C@H](CC(N)=O)NC(=O)c1ccc2ccccc2n1,2.2
23,O=C(O)[C@@H]1C[C@@H](O)CN1,16.1
24,Cn1nc(-c2cccc(F)c2)n(C)c1=S,17.9
25,COc1ccc(CNC(=O)c2sc3nc(C)cc(C)c3c2N)cc1,2.68

row,Structure (SMILES),inhibition [%]
1,CN(C)CCOc1cc(-c2cn[nH]c2)ccc1NC(=O)C1COc2ccccc2O1 (centres undefined),55.4
2,CCOC(=O)c1cc2ccc(O)cc2oc1=O,55.9
3,Cc1cnc(Nc2ccc(OCCN3CCCC3)cc2)nc1Nc1cccc(S(=O)(=O)NC(C)(C)C)c1,25
4,O=C1Nc2ccc(I)cc2C1=Cc1cc(Br)c(O)c(Br)c1,72.9
5,O=C(O)C1=CC(O)C(O)[C@H](O)C1 (some centres undefined),11.8
6,CCCCOCCOc1nc(-c2ccc(C(=O)O)c(F)c2)sc1C,3.39
7,CN1C(=O)c2c(nn(Cc3ccc(-c4cccc(F)n4)cc3)c2Nc2ccccc2)N2C1=N[C@@H]1CCC[C@@H]12,-2.77
8,CN(N=O)C(=O)N[C@@H](C=O)[C@@H](O)[C@H](O)[C@H](O)CO,-1.89
9,CNc1cc2c(Nc3cccc(Br)c3)ncnc2cn1,9.09
10,C=C1/C(=C\C=C2/CCC[C@]3(C)[C@@H]([C@H](C)/C=C/[C@@H](O)C4CC4)CC[C@@H]23)C[C@@H](O)C[C@@H]1O,1.78
11,O=C(N/N=C/c1ccccc1O)c1ccccc1O,98.6
12,Cc1cc(=O)oc2cc(O)ccc12,35.6
13,COc1cc2c(cc1OC)C(c1ccc(N)cc1)=NNC(=O)C2,-3.23
14,c1ccc2c(Cc3c[nH]c4ccccc34)c[nH]c2c1,71.8
15,Nc1nc(N)c2nc(-c3ccccc3)c(N)nc2n1,19.4
16,Cc1cc(C)c(N)c(C#Cc2cccc(F)c2)n1,103
17,O=C(CCCCCCC(=O)Nc1cccnc1)NO,100
18,CCCC(=O)Nc1ccc(OCC(O)CNC(C)C)c(C(C)=O)c1 (centres undefined),-5.99
19,O=C(NC1CCC1)c1ccc(C#Cc2cccc(F)c2)nc1,53.6
20,C[N+](C)(C)NCCC(=O)[O-],17.8
21,CCCC(=O)OCOC(=O)C1=C(C)NC(C)=C(C(=O)OC)C1c1cccc(Cl)c1Cl (centres undefined),44.1
22,O=C(c1ccc(F)cc1)N1CCC[C@H](c2nc(-c3ccc(F)cc3)no2)C1,10.8
23,COc1cc(C(=O)NCC2(N(C)C)CCCC2)cc(OC)c1OCc1ccccc1,0.96
24,COc1oc(=O)c2cc(N)ccc2c1Cl,22.8
